# Source: PubChem BioAssay (Tox21)
# Inconclusive results are not listed. Entries that show only a call come without a potency. The source made the active and inactive calls. Calls come from the whole dose curve; as a rule, active = well fitted activation curve with a large enough effect in the signal ratio in the repeat runs (not every such curve was filed as active); inconclusive = weak or mixed curves; inactive = flat fitted curve, though single readings scatter; the % refers to the signal ratio.
# Test: p53 small molecule agonists, cell-based qHTS assay (AID 1963582)
# Settings: HCT-116 p53RE-bla reporter, beta-lactamase FRET ratio, 16 h; series mostly up to 66 µM
# Text: National Center for Advancing Translational Sciences [NCATS]
# Division of Preclinical Innovation [DPI]
# U.S. Environmental Protection Agency [EPA]
# National Institutes of Environmental Health Sciences [NIEHS]
# National Toxicology Program [NTP]
# U.S. Food and Drug Administration [FDA]
# p53, a tumor suppressor protein, is activated following cellular insult, including DNA damage and other cellular stresses. The activation of p53 regulates cell fate by inducing DNA repair, cell cycle arrest, apoptosis, or cellular senescence. The activation of p53, therefore, is a good indicator of DNA damage and other cellular stresses. […] The activation of the reporter gene under culture conditions can be detected by fluorescence intensity. This cell line was used to screen the Tox21 10K compound library in a 1536-well plate format and to identify agonists that activate the p53 signaling pathway.
# Tox21 Assay Protocol Summary:
# The p53RE-bla cells were dispensed at 4,000 cells/5 ul/well in 1536-well black wall/clear bottom plates using a Multidrop dispenser. After the assay plates were incubated at a 37 C/5% CO2 incubator for 5 hours, 23 nL of compounds dissolved in DMSO, positive controls or DMSO only was transferred to the assay plate by a pin tool. The plates were incubated at 37 C for 16 hours. After 1 uL of LiveBLAzerTM B/G FRET substrate was added using a Flying Reagent Dispenser, the plates were incubated at room temperature for 2 hours, and fluorescence intensity was measured by an Envision plate reader.
row,SMILES,Potency
1,Oc1cc(Cl)cc(Cl)c1,inactive
2,O=CCCl,inactive
3,OCCCBr,inactive
4,CCOC(=O)CCN(SN(C)C(=O)Oc1cccc2c1OC(C)(C)C2)C(C)C,inactive
5,CCOP(=S)(OCC)Oc1cc(-c2ccccc2)on1,inactive
6,COP(=S)(OC)Oc1ccc(S(N)(=O)=O)cc1,inactive
7,O=C(CCCN1CCC2(CC1)C(=O)NCN2c1ccccc1)c1ccc(F)cc1,inactive
8,CC(C)(OO)c1ccccc1,inactive
9,ClC1=C(Cl)[C@]2(Cl)[C@@H]3[C@H]4C[C@H]([C@@H]5O[C@H]45)[C@@H]3[C@@]1(Cl)C2(Cl)Cl,inactive
10,NP(N)(=O)NC(=O)c1ccc(F)cc1,inactive
11,CCNP(=S)(OC)O/C(C)=C/C(=O)OC(C)C (stereo not given),inactive
12,CC(Cl)(Cl)[N+](=O)[O-],inactive
13,CC(=O)[C@H]1CC[C@H]2[C@@H]3CC[C@H]4C[C@H](O)CC[C@]4(C)[C@H]3C(=O)C[C@]12C,inactive
14,c1ccc2c(c1)OCC(C1=NCCN1)O2 (stereo not given),inactive
15,Nc1nc(N)nc(N)n1,inactive
16,COc1ccc([N+](=O)[O-])cc1O,inactive
17,O=C(O)COc1ccc(Cl)cc1,inactive
18,O=C(N[C@H]1CN2CCC1CC2)c1cc2ccoc2cn1,inactive
19,ClC(Cl)(Cl)Cl,inactive
20,Cc1ncc(C[n+]2csc(CCO)c2C)c(N)n1,inactive

row,SMILES,Potency
1,N#CCCl,inactive
2,OCC(c1ccc(Cl)cc1)c1ccc(Cl)cc1,inactive
3,CCCCCC[N+](=O)[O-],inactive
4,C[C@]12C=CC(=O)C=C1CC[C@@H]1[C@@H]2CC[C@@]2(C)[C@H]1CC[C@]2(C)O,inactive
5,[Cl][Sb]([Cl])[Cl],inactive
6,COc1ccc(-c2ccccc2)cc1NNC(=O)OC(C)C,inactive
7,CN[C@@H](C)[C@H](O)c1ccccc1,inactive
8,CC(C)[C@@H](C(=O)O[C@@H](C#N)c1cccc(Oc2ccccc2)c1)c1ccc(Cl)cc1,inactive
9,C=CCOC(=O)C(C)(C)OC(=O)c1cc(-n2c(=O)cc(C(F)(F)F)n(C)c2=O)ccc1Cl,inactive
10,C[C@H]1[C@@H]2Cc3ccc(O)cc3[C@@]1(C)CCN2C,inactive
11,COc1ccc2c(c1OC)CN1CCc3cc4c(cc3C1C2)OCO4 (stereo not given),inactive
12,COC(=O)COc1ccc(Cl)cc1Cl,inactive
13,[As]#[In],inactive
14,CN1C[C@@H](NS(=O)(=O)N(C)C)C[C@@H]2c3cccc4c3c(cn4C)C[C@H]21,inactive
15,FC(F)OC(F)(F)C(F)Cl (stereo not given),inactive
16,CC1NCCOC1c1ccccc1 (stereo not given),inactive
17,CC(C)(C)c1ccc(OP(=O)(Oc2ccccc2)Oc2ccccc2)cc1,inactive
18,CC(=O)C(Cl)(Cl)Cl,inactive
19,CNC(=O)Oc1ccccc1C(C)C,inactive
20,Clc1cc(Cl)c(-c2cc(Cl)c(Cl)cc2Cl)cc1Cl,inactive
